Measurements published in PubChem BioAssay (EPA / NIEHS).
Where “and” joins values, the source holds several entries; their conditions need not be identical. Equal entries are not always repeated. Inconclusive results are not listed. Calls of active or inactive are those of the source. The calls were made as follows: active = hit-call score of the fitted dose curve at least 0.9, where 1 is the maximum; inconclusive = response in the unintended direction; inactive = score below 0.9.

Biological target: human Peripheral-type Benzodiazepine Receptor (PBR), TSPO (gene 706) (UniProt P30536)
Sequence (P30536 whole entry, looked up): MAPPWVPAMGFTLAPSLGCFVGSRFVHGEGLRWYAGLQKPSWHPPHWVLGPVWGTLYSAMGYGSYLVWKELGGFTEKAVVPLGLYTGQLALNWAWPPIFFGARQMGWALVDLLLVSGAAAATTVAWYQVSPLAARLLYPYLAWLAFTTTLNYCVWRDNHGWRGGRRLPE
Experiment: NVS_MP_hPBR: NovaScreen (NVS) Membrane Protein Assay for human Peripheral-type Benzodiazepine Receptor (PBR) (AID 2283331);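 also: hits reduce radioligand binding relative to DMSO baseline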
Procedure, shortened: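 Human colonic cell membranes were incubated with test chemical for 1 hour; radioligand binding was measured by filter-based scintillation counting. Primary screen ran in duplicate at 25 uM, with actives followed in concentration series; loss of signal versus DMSO baseline.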

| Structure (SMILES) | AC50 | outcome |
| --- | --- | --- |
| O=C(OCCOCCOCCOC(=O)c1ccccc1)c1ccccc1 | 9.76 µM (active) | – |
| CC(=O)Nc1ccc(N=Nc2cc(C)ccc2O)cc1 | 2.21 µM (active) | – |
| CC(CCl)OP(=O)(OC(C)CCl)OC(C)CCl (stereo not drawn) | 23.8 µM (active) | – |
| CCCCCCC(C)OC(=O)CCCCC(=O)OC(C)CCCCCC (stereo not drawn) | 10.2 µM (active) | – |
| CCCCCCCCCCCCCCCC[N+](C)(C)Cc1ccccc1 | 41.3 µM (active) | – |
| CC(C)OC(=O)c1ccccc1C(=O)OC(C)C | 11.5 µM (active) | – |
| CCN(CC)c1ccc2c(C)cc(=O)oc2c1 | 4.66 µM (active) | – |
| CCCCOCCOCCOC(=O)CCCCC(=O)OCCOCCOCCCC | – | inactive |

Biological target: rat Peripheral-type Benzodiazepine Receptor (PBR), Tspo (gene 24230) (UniProt P16257)
Sequence (P16257 whole entry, looked up): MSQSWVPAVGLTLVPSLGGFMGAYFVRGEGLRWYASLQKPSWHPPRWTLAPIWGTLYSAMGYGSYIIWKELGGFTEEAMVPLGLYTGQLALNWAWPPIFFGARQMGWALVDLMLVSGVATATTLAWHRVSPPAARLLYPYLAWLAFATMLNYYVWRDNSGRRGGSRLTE
Experiment: NVS_MP_rPBR: NovaScreen (NVS) Membrane Protein Assay for rat Peripheral-type Benzodiazepine Receptor (PBR) (AID 2283335)
Procedure, shortened: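 Rat kidney membranes; radioligand binding with displacement, filter-based scintillation counting, 1 h incubation. Primary screen in duplicate at 25 uM, actives followed in concentration series; loss of binding vs DMSO.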

| Structure (SMILES) | AC50 |
| --- | --- |
| Nc1ccc(Oc2cccc(Oc3ccc(N)cc3)c2)cc1 | 13.3 µM (active) |
| CC(CCl)OP(=O)(OC(C)CCl)OC(C)CCl (stereo not drawn) | 4.23 µM (active) and 14.6 µM (active) |
| CCCCCCCCCCCCCCCC[N+](C)(C)Cc1ccccc1 | 9.82 µM (active) |
| CC(Cc1ccc(O)c(O)c1)C(C)Cc1ccc(O)c(O)c1 (stereo not drawn) | 6.77 µM (active) |
| CC(C)OC(=O)c1ccccc1C(=O)OC(C)C | 9.08 µM (active) |
| CCN(CC)c1ccc2c(C)cc(=O)oc2c1 | 3.32 µM (active) |

Biological target: bovine Estrogen Receptor (ER), ESR1 (gene 407238) (UniProt P49884)
Sequence (P49884 whole entry, looked up): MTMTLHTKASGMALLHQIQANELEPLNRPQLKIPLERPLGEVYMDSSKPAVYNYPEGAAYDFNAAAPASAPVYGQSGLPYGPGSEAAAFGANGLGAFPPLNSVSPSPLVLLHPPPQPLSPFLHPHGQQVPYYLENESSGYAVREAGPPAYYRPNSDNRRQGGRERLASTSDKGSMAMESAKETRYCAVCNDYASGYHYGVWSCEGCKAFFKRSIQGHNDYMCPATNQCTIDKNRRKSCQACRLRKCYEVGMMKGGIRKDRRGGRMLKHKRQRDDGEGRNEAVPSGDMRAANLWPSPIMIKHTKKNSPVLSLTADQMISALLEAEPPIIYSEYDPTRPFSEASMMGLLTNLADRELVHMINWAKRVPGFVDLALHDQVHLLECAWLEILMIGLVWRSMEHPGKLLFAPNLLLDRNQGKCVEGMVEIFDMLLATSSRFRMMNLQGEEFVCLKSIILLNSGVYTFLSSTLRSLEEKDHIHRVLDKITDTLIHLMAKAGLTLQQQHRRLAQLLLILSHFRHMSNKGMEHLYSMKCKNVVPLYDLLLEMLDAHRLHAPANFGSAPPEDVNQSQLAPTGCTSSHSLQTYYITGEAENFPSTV
Experiment: NVS_NR_bER: NovaScreen (NVS) Nuclear Receptor Binding Assay for bovine Estrogen Receptor (ER) (AID 2283345);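 also: actives lower the bound radioligand count which means they displace the ER ligand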
Procedure, shortened: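 Bovine uterine membranes; tritiated or iodinated radioligand; competitive displacement; 18 h; scintillation read; DMSO negative control; 25 uM duplicates, then concentration series for actives.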

| Structure (SMILES) | AC50 | outcome |
| --- | --- | --- |
| C#C[C@]1(O)CC[C@H]2[C@@H]3CCc4cc(OC)ccc4[C@H]3CC[C@@]21C | 0.0305 µM (active) | – |
| CCCCCCCCCCCCCCCC[N+](C)(C)Cc1ccccc1 | – | inactive |
| Oc1ccc(Nc2ccccc2)cc1 | 25 µM (active) | – |
| CC(Cc1ccc(O)c(O)c1)C(C)Cc1ccc(O)c(O)c1 (stereo not drawn) | 11.1 µM (active) | – |
| C(=C(c1ccccc1)c1ccccc1)c1ccccc1 | – | inactive |
| CCN(CC)c1ccc2c(C)cc(=O)oc2c1 | – | inactive |
| c1ccc(B(c2ccccc2)c2ccccc2)cc1 | – | inactive |
| Nc1ccc([N+](=O)[O-])cc1O | – | inactive |

Biological target: chimpanzee Androgen Receptor (AR), AR (gene 747460) (UniProt O97775)
Sequence (O97775 whole entry, looked up): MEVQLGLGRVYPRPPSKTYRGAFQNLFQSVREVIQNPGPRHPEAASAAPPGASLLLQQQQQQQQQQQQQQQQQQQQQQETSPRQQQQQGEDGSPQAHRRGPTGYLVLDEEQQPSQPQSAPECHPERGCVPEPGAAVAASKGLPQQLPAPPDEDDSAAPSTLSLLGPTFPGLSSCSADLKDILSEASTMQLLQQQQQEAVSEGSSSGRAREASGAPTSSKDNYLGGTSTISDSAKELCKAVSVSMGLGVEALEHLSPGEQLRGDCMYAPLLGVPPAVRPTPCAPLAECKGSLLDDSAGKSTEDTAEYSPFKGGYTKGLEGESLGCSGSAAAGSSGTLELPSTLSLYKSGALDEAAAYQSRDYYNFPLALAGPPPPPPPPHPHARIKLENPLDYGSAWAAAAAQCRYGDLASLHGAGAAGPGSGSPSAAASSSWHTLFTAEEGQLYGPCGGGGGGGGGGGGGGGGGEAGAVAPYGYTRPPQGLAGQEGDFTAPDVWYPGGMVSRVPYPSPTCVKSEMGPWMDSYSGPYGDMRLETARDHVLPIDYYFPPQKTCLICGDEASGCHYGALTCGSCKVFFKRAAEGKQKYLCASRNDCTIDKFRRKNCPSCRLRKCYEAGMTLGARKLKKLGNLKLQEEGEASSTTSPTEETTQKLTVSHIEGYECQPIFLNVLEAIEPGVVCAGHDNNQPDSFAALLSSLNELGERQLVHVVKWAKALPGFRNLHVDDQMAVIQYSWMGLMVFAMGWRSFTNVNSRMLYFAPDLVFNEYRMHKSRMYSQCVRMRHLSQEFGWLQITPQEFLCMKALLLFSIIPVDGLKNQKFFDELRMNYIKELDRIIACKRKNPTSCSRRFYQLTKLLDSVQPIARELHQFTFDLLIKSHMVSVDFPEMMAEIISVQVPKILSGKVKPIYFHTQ
Experiment: NVS_NR_cAR: NovaScreen (NVS) Nuclear Receptor Binding Assay for chimpanzee Androgen Receptor (AR) (AID 2283346);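 also: radioligand displacement from AR measured by scintillation counting in a cell-free assay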
Procedure, shortened: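 Cell-free radioligand displacement using receptor protein extracted from Sf9/Sf21 cells; bound radioligand measured by scintillation counting 72 hours after chemical dosing. Loss of signal versus DMSO baseline indicates binding; primary screen single-concentration in duplicate at 25 uM, actives followed in concentration series.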

| Structure (SMILES) | outcome | AC50 |
| --- | --- | --- |
| CC(=O)Nc1ccc(N=Nc2cc(C)ccc2O)cc1 | inactive | – |
| C#C[C@]1(O)CC[C@H]2[C@@H]3CCc4cc(OC)ccc4[C@H]3CC[C@@]21C | – | 3.99 µM (active) |
| CCCCCCC(C)OC(=O)CCCCC(=O)OC(C)CCCCCC (stereo not drawn) | inactive | – |
| CCN(CC)c1ccc2c(C)cc(=O)oc2c1 | – | 5 µM (active) |
| c1ccc(B(c2ccccc2)c2ccccc2)cc1 | – | 17.5 µM (active) |
| CCN(Cc1cccc(S(=O)(=O)O)c1)c1ccc(C(=C2C=CC(=[N+](CC)Cc3cccc(S(=O)(=O)O)c3)C=C2)c2ccc(O)cc2S(=O)(=O)[O-])cc1 | – | 13.2 µM (active) |
